The whole screen tested about 5,500 compounds, of which about 2,000 (36%) were called active. Not shown: some 18% with an inconclusive outcome. Cut-off read from the data, not from the text of the source: active = normalized growth mostly below about 0.91 (no sharp cut-off); inconclusive = no clear call, values can overlap the other calls; inactive = mostly above about 0.92. The list shows a part of the results.
Assay: chemical genetic growth profiling, strain panel (AID 1159580);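 note: tested at 20 µM; growth read once vehicle control cultures reached saturation at 30 °C; 1 = growth at the plate median or of vehicle wells; lower values mean less growth of the strain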
Settings: growth OD

Measured: normalized growth

CN1CCOC(c2ccccc2)c2ccccc2C1 (configuration not stated)
inactive: S. cerevisiae deletion strains, locus YJR075W, strain HOC1, active compounds read low 0.992 | S. cerevisiae deletion strains, locus YKL009W, strain mrt4, active compounds read low 0.956 | S. cerevisiae deletion strains, locus YKL068W, active compounds read low 1.01 | S. cerevisiae deletion strains, locus YKL085W, strain MDH1 (second series), active compounds read low 0.996 | S. cerevisiae deletion strains, locus YKL085W, strain MDH1, active compounds read low 0.996 | S. cerevisiae deletion strains, locus YKL160W, strain elf1, active compounds read low 0.993 | S. cerevisiae deletion strains, locus YKL190W, strain CNB1, active compounds read low 1 | S. cerevisiae deletion strains, locus YKR001C, strain vps1, active compounds read low 1.03 | S. cerevisiae deletion strains, locus YKR026C, strain gcn3, active compounds read low 0.978 | S. cerevisiae deletion strains, locus YKR091W, strain srl3, active compounds read low 0.984 | S. cerevisiae deletion strains, locus YLL001W, strain dnm1, active compounds read low 0.976 | S. cerevisiae deletion strains, locus YLL026W, active compounds read low 0.99 | S. cerevisiae deletion strains, locus YLL041C, strain sdh2, active compounds read low 0.983 | S. cerevisiae deletion strains, locus YLR027C, strain aat2, active compounds read low 1 | S. cerevisiae deletion strains, locus YLR039C, strain RIC1, active compounds read low 1.01 | S. cerevisiae deletion strains, locus YLR058C, strain SHM2, active compounds read low 1 | S. cerevisiae deletion strains, locus YLR102C, strain apc9, active compounds read low 1.02 | S. cerevisiae deletion strains, locus YLR113W, strain HOG1, active compounds read low 0.997 | S. cerevisiae deletion strains, locus YLR221C, strain rsa3, active compounds read low 0.983 | S. cerevisiae deletion strains, locus YLR258W, strain gsy2, active compounds read low 0.948 | S. cerevisiae deletion strains, locus YLR262C, strain YPT6 (second series), active compounds read low 0.955 | S. cerevisiae deletion strains, locus YLR262C, strain YPT6, active compounds read low 1.02 | S. cerevisiae deletion strains, locus YLR268W, strain sec22, active compounds read low 1.07 | S. cerevisiae deletion strains, locus YLR320W, strain mms22, active compounds read low 0.975 | S. cerevisiae deletion strains, locus YLR330W, strain CHS5, active compounds read low 1.01 | S. cerevisiae deletion strains, locus YLR342W, strain FKS1 (second series), active compounds read low 1.01 | S. cerevisiae deletion strains, locus YLR342W, strain FKS1, active compounds read low 0.982 | S. cerevisiae deletion strains, locus YLR357W, strain rsc2, active compounds read low 0.954 | S. cerevisiae deletion strains, locus YLR370C, strain arc18, active compounds read low 0.982 | S. cerevisiae deletion strains, locus YLR371W, strain rom2, active compounds read low 1.04 | S. cerevisiae deletion strains, locus YLR384C, strain iki3, active compounds read low 0.979 | S. cerevisiae deletion strains, locus YLR418C, strain cdc73, active compounds read low 1.05 | S. cerevisiae deletion strains, locus YML016C, strain PPZ1, active compounds read low 0.999 | S. cerevisiae deletion strains, locus YML032C, strain rad52, active compounds read low 1.03 | S. cerevisiae deletion strains, locus YML120C, strain ndi1, active compounds read low 0.995 | S. cerevisiae deletion strains, locus YML124C, strain tub3, active compounds read low 1.02 | S. cerevisiae deletion strains, locus YMR058W, strain fet3, active compounds read low 1.01 | S. cerevisiae deletion strains, locus YMR078C, strain ctf18, active compounds read low 1.01 | S. cerevisiae deletion strains, locus YMR125W, strain sto1, active compounds read low 0.967 | S. cerevisiae deletion strains, locus YMR129W, active compounds read low 0.999 | S. cerevisiae deletion strains, locus YMR205C, strain PFK2, active compounds read low 0.966 | S. cerevisiae deletion strains, locus YMR223W, strain ubp8, active compounds read low 1.01 | S. cerevisiae deletion strains, locus YMR231W, strain pep5, active compounds read low 0.973 | S. cerevisiae deletion strains, locus YMR263W, strain SAP30, active compounds read low 1.02 | S. cerevisiae deletion strains, locus YMR307W, strain GAS1, active compounds read low 1.15 | S. cerevisiae deletion strains, locus YNL067W, strain RPL9B, active compounds read low 1.02 | S. cerevisiae deletion strains, locus YNL071W, strain lat1, active compounds read low 0.951 | S. cerevisiae deletion strains, locus YNL128W, strain TEP1, active compounds read low 1.01 | S. cerevisiae deletion strains, locus YNL153C, strain GIM3, active compounds read low 1.02 | S. cerevisiae deletion strains, locus YNL183C, strain NPR1, active compounds read low 0.945 | S. cerevisiae deletion strains, locus YNL209W, strain ssb2, active compounds read low 0.981 | S. cerevisiae deletion strains, locus YNL233W, strain BNI4, active compounds read low 1.01 | S. cerevisiae deletion strains, locus YNL248C, strain rpa49, active compounds read low 0.954 | S. cerevisiae deletion strains, locus YNL250W, strain rad50, active compounds read low 1.01 | S. cerevisiae deletion strains, locus YNL271C, strain bni1, active compounds read low 1.02 | S. cerevisiae deletion strains, locus YNL298W, strain CLA4, active compounds read low 1.01 | S. cerevisiae deletion strains, locus YNL307C, strain MCK1, active compounds read low 1.02 | S. cerevisiae deletion strains, locus YNL322C, strain KRE1 (second series), active compounds read low 0.958 | S. cerevisiae deletion strains, locus YNL322C, strain KRE1, active compounds read low 0.941 | S. cerevisiae deletion strains, locus YNR049C, strain mso1, active compounds read low 0.968 | S. cerevisiae deletion strains, locus YNR052C, strain pop2, active compounds read low 1.03 | S. cerevisiae deletion strains, locus YOL006C, strain TOP1, active compounds read low 1.07 | S. cerevisiae deletion strains, locus YOL012C, strain htz1 1.34 | S. cerevisiae deletion strains, locus YOL147C, strain pex11, active compounds read low 1.01 | S. cerevisiae deletion strains, locus YOR001W, strain rrp6, active compounds read low 0.99 | S. cerevisiae deletion strains, locus YOR061W, strain CKA2, active compounds read low 1.01 | S. cerevisiae deletion strains, locus YOR069W, strain VPS5, active compounds read low 1 | S. cerevisiae deletion strains, locus YOR070C, strain gyp1, active compounds read low 0.981 | S. cerevisiae deletion strains, locus YOR080W, strain dia2, active compounds read low 0.989 | S. cerevisiae deletion strains, locus YOR083W, strain WHI5, active compounds read low 0.971 | S. cerevisiae deletion strains, locus YOR106W, strain vam3, active compounds read low 0.963 | S. cerevisiae deletion strains, locus YOR136W, strain idh2, active compounds read low 1.01 | S. cerevisiae deletion strains, locus YOR144C, strain elg1, active compounds read low 1.02 | S. cerevisiae deletion strains, locus YOR184W, strain ser1, active compounds read low 1.02 | S. cerevisiae deletion strains, locus YOR231W, strain MKK1, active compounds read low 0.995 | S. cerevisiae deletion strains, locus YOR265W, strain rbl2, active compounds read low 0.985 | S. cerevisiae deletion strains, locus YOR270C, strain vph1, active compounds read low 0.917 | S. cerevisiae deletion strains, locus YOR290C, strain snf2, active compounds read low 0.966 | S. cerevisiae deletion strains, locus YOR316C, strain cot1, active compounds read low 1.02 | S. cerevisiae deletion strains, locus YPL051W, strain arl3, active compounds read low 0.995 | S. cerevisiae deletion strains, locus YPL055C, strain LGE1, active compounds read low 1 | S. cerevisiae deletion strains, locus YPL078C, strain atp4, active compounds read low 0.979 | S. cerevisiae deletion strains, locus YPL106C, strain sse1, active compounds read low 0.921 | S. cerevisiae deletion strains, locus YPL240C, strain hsp82, active compounds read low 0.969 | S. cerevisiae deletion strains, locus YPL241C, strain CIN2, active compounds read low 1.01 | S. cerevisiae deletion strains, locus YPL256C, strain CLN2, active compounds read low 0.997 | S. cerevisiae deletion strains, locus YPR119W, strain clb2, active compounds read low 1.01 | S. cerevisiae deletion strains, locus YPR141C, strain kar3, active compounds read low 1.01 | S. cerevisiae deletion strains, locus YPR163C, strain tif3, active compounds read low 1.03 | S. cerevisiae deletion strains, locus YPR167C, strain met16, active compounds read low 1.02 | S. cerevisiae deletion strains, strain wtn01, active compounds read low 1.02 | S. cerevisiae strains, strain wild type, active compounds read low 1.01

Reference: PubChem BioAssay AID1159580 (chemical genetic matrix, 2015)
